In PubChem BioAssay (NCI):
Several values for one entry are separate records, joined by “and”; a condition that tells them apart may be missing. Equal values may be shown once. Compounds without any hit were thinned out: in the full panel of roughly 83,000, 20% have a hit.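 Results are percent growth after 48 hours of single-concentration exposure. 100 means growth as in untreated cells, lower positive values show inhibition; negative values down to -100 show cell death.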 Unmarked numbers belong to inactive results. Activity calls are given as the source filed them. The calls were made as follows: active = growth percent below 10; inactive = the rest.

system: HL-60(TB) leukemia; assay: NCI-60 one-dose screen, 48 h (100 = growth as untreated, 0 = no growth, -100 = all killed); conditions: 10 µM unless noted

SMILES	growth
O=C(Nc1ccc(-n2ccc3c(NC(=O)c4ccccc4)nccc32)cc1)c1ccc(N2CCOCC2)c(C(F)(F)F)c1	24.8%
CC(Oc1ccc(C(=O)NS(=O)(=O)C(C)(C)C)cc1C(F)(F)F)c1ccc(Oc2ccccc2)cn1 (centres undefined)	72.2%
COc1ccc(-c2nn(-c3cccc(Cl)c3)cc2-c2c(C#N)c(=O)n3[nH]c(-c4ccccc4)nc3c2C#N)cc1	79.9%
COc1cc2cc(Oc3ccc(NC(=O)Nc4ccc(Cl)c(Cl)c4)cc3)c(C)nc2cc1OC	9.64% (active)
Cc1cc(C)c(CC(=O)O)c(C)c1	97.3%
O=C(NNC(=O)c1ccc(-n2cc(-c3ccccc3)nn2)cc1)Nc1ccccc1	95.4%
O=C(/C=C/c1ccccc1)c1ccc(Nc2nc(NCCO)nc(Nc3ccc(Cl)cc3)n2)cc1	101%
COc1ccc(-c2cn(-c3cccc(C(=O)/C=C/c4cc(OC)c(OC)c(OC)c4)c3)c(=O)[nH]2)cc1OC	66.6%
CS(=O)(=O)c1ccc(-c2cnn3ccc(-c4cccc(S(=O)(=O)C5CC5)c4)nc23)cc1	24.3%
CCOC(CN1CCN(CC(C)C(=O)c2ccccc2)CC1)c1ccccc1 (centres undefined)	110%
O=C(/C=C/c1cccc2ccccc12)Nc1ncc(Cc2ccccc2)s1	-11% (active)
CN(C)CCNc1nc2ccccc2c2c(=O)c3cc(F)ccc3sc12	38.1%
Cc1ccc2c(c1)C(=O)/C(=C\Nc1ccc(C(N)=O)cc1)C(O)O2 (centres undefined)	130%
COc1ccc(/C=C2\N=C3SC=C(N)N3C2=O)cc1	-40% (active)
O=c1oc2ccc(-c3ccc(F)cc3F)cc2c(=O)n1-c1ccc(Cl)c(C(F)(F)F)c1	1.69% (active)
COc1ccc(/C=C/C(=O)Nc2cccnc2Nc2ccc(F)cc2)cc1	84.3%
CC(CN(C)C)CN1c2ccccc2CCc2ccccc21 (centres undefined)	108%
C[C@H](NC(=O)[C@@H](C)N)[C@H](Oc1ccc2c(cnn2-c2ccc(F)cc2)c1)c1ccc2c(c1)OCCO2	25.8%
COC(=O)c1n[nH]c2ccc3nc(-c4cn[nH]c4C(F)(F)F)c4c(c3c12)CCCC4	70%
COC(=O)[C@H](NC(=O)C1(C)CCC[C@]2(C)[C@H]3C[C@H]4C(C(C)C)=C[C@]3(CC[C@@H]12)[C@@H]1C(=O)CCC(=O)[C@@H]14)C(C)C (some centres undefined)	103%

SMILES	growth
Nc1nc2c(s1)CCc1cn(S(=O)(=O)c3ccccc3)cc1-2	70.6% and 76.2%
Cc1nnc(NC(=O)c2nc(S(=O)(=O)Cc3ccc(F)cc3)ncc2Cl)s1	-30.5% (active)
CO/N=C(/C)c1ccc(NC(=O)CSc2nnc(-c3ccncc3)n2-c2ccccc2)cc1	86%
O=c1[nH]cc(Cl)cc1O	75.9%
O=C1NC(=O)C(CC(=O)n2c(-c3ccccc3)nc3ccccc32)C(=O)N1	106%
Cc1c(C(=O)NO)sc2ncnc(Nc3ccc(NC(=S)Nc4ccccc4)cc3)c12	103%
OCCOc1c(Cl)cc(Cl)cc1Cl	118%
CC(C)C1=C(O)C2=C(C(=O)C1=O)[C@@]1(C)CCCC(C)(C)[C@@H]1CC2	56.4%
CC1=Nc2cnc(Nc3ccc(OCCN4CCCC4)cc3)nc2Nc2ccccc21	76.4%
Cc1cc(-c2ccccc2)c(C)n1Cc1ccc(Cl)cc1	-27.2% (active)
COc1ccc2c(c1)[n+](=O)c(/C=C/C(=O)c1cc(OC)c(OC)c(OC)c1)c(C)n2[O-]	-49.1% (active)
COc1ccc(NC(=O)c2ccoc2COc2ccccc2)cc1	96.9%
OC(CNC1CCCC1)Cn1c2ccccc2c2ccccc21 (centres undefined)	-47.3% (active)
O=S(=O)(NC1c2ccccc2Oc2ccccc21)c1ccccc1	86.5%
CN(C)c1ccc2nc3ccc(=O)cc-3sc2c1	-21.3% (active) and -7.59% (active)
O=C(Nc1cccnc1Nc1ccc(F)cc1)c1cn(Cc2cccc(Oc3ccccc3)c2)nn1	26.3%
CCN(CC)c1ccc(/C=C/c2ccc3cc(C)ccc3[n+]2CC)cc1	-41.5% (active)
N#Cc1c(-c2cccs2)cc(-c2cccnc2)[nH]c1=O	97.6%
CCc1ccc(Oc2cn[nH]c2-c2ccc(OCCc3ccc(F)cc3)cc2O)cc1	111%
